The text below walks through data of PubChem BioAssay AID2315 (National Center for Advancing Translational Sciences (NCATS), 2010).

SMILES strings stand for the structures. About 27,000 (9.3%) of roughly 290,000 compounds were called active. Cut-off read from the data, not from the text of the source: active = inhibition mostly above about 28% (no sharp cut-off); inactive = mostly below about 43%. Shown is part of a subset that was picked to be rich in actives.

This assay in a line: A qHTS for Small Molecule Inhibitors of Shiga Toxin. Note: 0% is about no effect. The settings on record: Vero cells, Shiga toxin protein synthesis inhibition reporter; at 38.7 µM, active compounds read high. Background: In qHTS, concentration-response curves come from the screen itself.
With `CC(=O)c1cc(-c2ccccc2)n(CC(=O)NC2CCCCC2)c1C`, the inhibition was 26.5% (inactive).
Turning to `Cc1cc(C)n(CCNS(=O)(=O)c2ccc(Cl)cc2)n1`, the inhibition is -3.35% (inactive).
In the case of `CC(=O)N(Cc1cc(=O)[nH]c2ccccc12)c1ccc(C)cc1C`, the inhibition was -8.12% (inactive).
The same measure for `Cc1ccc(CNC(=O)CCS(=O)(=O)c2ccc3c(c2)CC(C)N3C(=O)C2CC2)o1` (stereo not drawn): 32.1% (inactive).
Consider `COCCOC(=O)c1[nH]c2c(c1C)C(=O)CC(c1ccc(OC)cc1)C2` (stereo not drawn), for which the inhibition was 13.2% (inactive).
As to `CCCCNC(=O)N(O)C1N(/N=C/c2ccccc2O)C(=S)SC1(C)C` (stereo not drawn), the inhibition is 34.2% (active).
Consider `Cc1occc1C(=O)Nc1cccc(Cn2cccn2)c1`, for which the inhibition was 39.7% (inactive).
On to `O=C(Nc1ccc2sc3ccccc3c(=O)c2c1)c1ccccc1Cl`, for which the inhibition was 93.9% (active).
For `COc1cc(C(=S)N2CCOCC2)ccc1O`, the inhibition is -13.2% (inactive).
For `CC(=O)c1ccc(NC(=O)Cn2c(=O)oc3ccccc32)cc1`, the inhibition is -3.29% (inactive).
Regarding `CCOCc1nnc(NC(=O)CCS(=O)(=O)Cc2ccccc2)s1`, the inhibition is -3.13% (inactive).
Turning to `Cc1nc([N+](=O)[O-])cn1CC(=O)Nc1ccc2c(c1)OCO2`, the inhibition was -7.53% (inactive).
The same measure for `Cc1cnc(CN(C)C(=O)C2CCC(=O)N(CCc3cccc(F)c3)C2)[nH]1` (stereo not drawn): -1.92% (inactive); for `Cc1cc(/C=C2/SC(=O)N(CC(=O)N3CCCC3)C2=O)c(C)n1C`: -6.33% (inactive).
In the case of `COc1ccc2[nH]c(=O)c(C3c4cc(OC)c(OC)cc4CCN3C(=O)c3ccco3)cc2c1` (stereo not drawn), the inhibition was -3.2% (inactive).
Consider `O=C(Nc1ccc2c(c1)C(=O)OC2)Nc1cccc2ccccc12`, for which the inhibition was 12.8% (inactive).
`CC(C)Cc1cc(C(=O)Nc2cc(Br)ccc2O)no1`: the inhibition was 85.5% (active).
For `CC(C)c1ccc2oc(=O)cc(CN3CCN(Cc4ccccc4)CC3)c2c1`, the inhibition was -3.05% (inactive).
As to `O=C1Nc2ccccc2C12Nc1ccccc1S2` (stereo not drawn), the inhibition is 103% (active).
Take `COC(=O)/C=C\C(=O)Nc1cccc([N+](=O)[O-])c1`: the inhibition is 26.5% (inactive).
With `CCN(CC(=O)NCc1ccco1)S(=O)(=O)c1ccc(F)cc1`, the inhibition is -12.2% (inactive).
As for `CCCNC(=O)CCn1nc(-c2ccccc2)c2ccccc2c1=O`, the inhibition was -10.6% (inactive).
`Cn1ccnc1SCC(=O)Nc1ccc2c(c1)OCCO2`: the inhibition is 7.65% (inactive).
The same measure for `O=C(O)c1ccccc1-c1ccccc1C(=O)Nc1nccs1`: 16.1% (inactive); for `O=C(Nc1ccc(N2CCOCC2)c(Cl)c1)c1ccc(S(=O)(=O)N2CCOCC2)cc1`: -13.3% (inactive).
With `O=C(NCCO)C(=O)NCC(c1ccc2c(c1)OCO2)N1CCN(c2ccc(F)cc2)CC1` (stereo not drawn), the inhibition was 17.7% (inactive).
For `COc1ccc(-c2cn(-c3ccc(OC)cc3)c(=S)[nH]2)cc1`, the inhibition is 38.6% (inactive).
In the case of `O=C(NCC(=O)N1CCN(c2ncc(C(F)(F)F)cc2Cl)CC1)c1ccc(Br)o1`, the inhibition was -3.85% (inactive).
Regarding `Cc1ccc(Sc2cc(C(=O)c3ccccc3C(=O)O)ccc2[N+](=O)[O-])cc1`, the inhibition is 1.21% (inactive).
With `CCn1cc(C(=O)N2CC(C)CC(C)C2)c(=O)c2cc(S(=O)(=O)N3CCCC3)ccc21` (stereo not drawn), the inhibition is -9.23% (inactive).
On to `COc1ccc(CN2CCN(C(=O)CCC(=O)Nc3nnc(C(C)C)s3)CC2)cc1F`, for which the inhibition is -3.9% (inactive).
As for `O=C(Nn1cnc2ccccc2c1=O)c1ccc([N+](=O)[O-])cc1Cl`, the inhibition is -11.9% (inactive).
For `Fc1cc(F)c2nc(N3CCOCC3)sc2c1` the value was 87.4% (active).
In the case of `CC(C)(C)NC(=O)c1cc(NC(=O)c2ccco2)cc(NC(=O)c2ccco2)c1`, the inhibition is 24.3% (inactive).
On to `O=C(c1cc(-c2ccc(Cl)cc2)on1)N1CCN(c2ccccc2)CC1`, for which the inhibition is 67.5% (active).
`CC(=O)OC(C(=O)NCCc1ccccc1)c1cccnc1` (stereo not drawn): the inhibition was -5.15% (inactive).
In the case of `Cc1cc(Cl)ccc1OCCCC(=O)NCc1ccncc1`, the inhibition is 14.6% (inactive).
The same measure for `Cn1c(CCc2ccccc2)nnc1SCC(N)=O`: -2.98% (inactive); for `O=c1c2ccccc2ncn1/N=C/c1ccccc1`: 89.3% (active); for `COc1ccc(CC(=O)N/N=C/c2cc([N+](=O)[O-])cc(Br)c2O)cc1`: -3.43% (inactive).
On to `O=C1CCC(C(=O)N2CCC(O)(c3ccccc3)CC2)CN1CCc1ccccc1` (stereo not drawn), for which the inhibition was -9.01% (inactive).
For `Cc1ccc2c(N)c(C(=O)c3ccccc3)sc2n1` the value was 87.1% (active).
Take `CC(=O)Nc1ccc(S(=O)(=O)N2CCC(C(=O)N[C@@H](Cc3ccccc3)C(=O)O)CC2)cc1`: the inhibition is -6.49% (inactive).
Regarding `O=C(COc1ccc(Cl)cc1)NCCC1=CCCCC1`, the inhibition was 19.6% (inactive).
As for `CC1CCCC(C)N1C(=O)CSc1nnnn1C1CCCC1` (stereo not drawn), the inhibition is 53.7% (active).
For `Cc1c(C(C)(C)O)[nH]c2ccc(C#N)cc12` the value was 7.17% (inactive); for `COc1ccc(OC)c(NC(=O)CSc2nc(-c3ccccc3)cc(=O)[nH]2)c1`, -4.35% (inactive); for `O=C(C1=C(O)C(=O)N(CCOCCO)C1c1ccccn1)c1cccs1` (stereo not drawn), 29.3% (active).
Consider `CNC[C@H](CC1CCCCC1)NC[C@H](NCCC1CCCC1)[C@H](C)O`, for which the inhibition is -0.811% (inactive).
Take `O=C1Nc2ccccc2/C1=C/c1ccnc2ccccc12`: the inhibition was 19.4% (inactive).
For the compound `CC1CN(C(=S)SCC(=O)c2ccccc2)CC(C)O1` (stereo not drawn), the inhibition is 94.2% (active).
Take `Cc1cc(NC(=O)CCC(=O)N(CC(=O)NCC2CCCO2)c2ccccc2)no1` (stereo not drawn): the inhibition is -9.61% (inactive).
`NC(=S)N/N=C/c1ccc([N+](=O)[O-])cc1`: the inhibition is 4.32% (inactive).
`CCOc1ccc(C(=O)COC(=O)c2ccc(-n3cnnn3)cc2)cc1`: the inhibition is -9.12% (inactive).
Turning to `C=C(C)COc1ccc(-c2ncncc2-c2ccc(OC)cc2)c(O)c1`, the inhibition is -1.7% (inactive).
In the case of `COC(=O)C1(C)NC(c2ccc(C)cc2)C2C(=O)N(c3ccc(F)cc3)C(=O)C21` (stereo not drawn), the inhibition is -13.6% (inactive).
Take `O=c1[nH]c(=O)n(Cc2ccco2)c2c1C(C(F)(F)F)(C(F)(F)F)N=C(c1ccco1)N2`: the inhibition was 58.8% (active).
As to `COc1cccc(CNS(=O)(=O)c2cc3c(cc2C)n(C)c(=O)c(=O)n3C)c1`, the inhibition was -2.17% (inactive).
Take `O=C(N/N=C/c1ccccn1)c1ccc(S(=O)(=O)N2CCCCCC2)cc1`: the inhibition was 184% (active).
As to `O=S(=O)(ON(c1ccccc1)S(=O)(=O)c1ccccc1)c1ccccc1`, the inhibition was -5.69% (inactive).
As to `O=C(CNC(=O)c1ccccc1)Oc1ccc([N+](=O)[O-])cc1`, the inhibition was -10.1% (inactive).
As to `Cc1cc(C)c(NC(=O)CSc2nc3ccncc3[nH]2)c(C)c1`, the inhibition is -6.43% (inactive).
For `O=C(CSc1nc2nccnc2c(=O)n1Cc1cccs1)Nc1ccccc1F`, the inhibition is 18.1% (inactive).

A word on the inhibition: it is the relative decrease from the control value, in per cent.
